Data from ChEMBL document CHEMBL4808148, “HDAC6 screening dataset using tau-based substrate in an enzymatic assay yields selective inhibitors and activators” (2021).
About 390 (7%) of roughly 5,600 compounds showed an effect of 50% or more. The sample as a whole holds a higher share of strong results than the screen did.

Legend:
[1] = biological target: T1, Protein deacetylase HDAC6 (Homo sapiens) (UniProt Q9UBN7); details: at 10 µM
T1 sequence (whole entry): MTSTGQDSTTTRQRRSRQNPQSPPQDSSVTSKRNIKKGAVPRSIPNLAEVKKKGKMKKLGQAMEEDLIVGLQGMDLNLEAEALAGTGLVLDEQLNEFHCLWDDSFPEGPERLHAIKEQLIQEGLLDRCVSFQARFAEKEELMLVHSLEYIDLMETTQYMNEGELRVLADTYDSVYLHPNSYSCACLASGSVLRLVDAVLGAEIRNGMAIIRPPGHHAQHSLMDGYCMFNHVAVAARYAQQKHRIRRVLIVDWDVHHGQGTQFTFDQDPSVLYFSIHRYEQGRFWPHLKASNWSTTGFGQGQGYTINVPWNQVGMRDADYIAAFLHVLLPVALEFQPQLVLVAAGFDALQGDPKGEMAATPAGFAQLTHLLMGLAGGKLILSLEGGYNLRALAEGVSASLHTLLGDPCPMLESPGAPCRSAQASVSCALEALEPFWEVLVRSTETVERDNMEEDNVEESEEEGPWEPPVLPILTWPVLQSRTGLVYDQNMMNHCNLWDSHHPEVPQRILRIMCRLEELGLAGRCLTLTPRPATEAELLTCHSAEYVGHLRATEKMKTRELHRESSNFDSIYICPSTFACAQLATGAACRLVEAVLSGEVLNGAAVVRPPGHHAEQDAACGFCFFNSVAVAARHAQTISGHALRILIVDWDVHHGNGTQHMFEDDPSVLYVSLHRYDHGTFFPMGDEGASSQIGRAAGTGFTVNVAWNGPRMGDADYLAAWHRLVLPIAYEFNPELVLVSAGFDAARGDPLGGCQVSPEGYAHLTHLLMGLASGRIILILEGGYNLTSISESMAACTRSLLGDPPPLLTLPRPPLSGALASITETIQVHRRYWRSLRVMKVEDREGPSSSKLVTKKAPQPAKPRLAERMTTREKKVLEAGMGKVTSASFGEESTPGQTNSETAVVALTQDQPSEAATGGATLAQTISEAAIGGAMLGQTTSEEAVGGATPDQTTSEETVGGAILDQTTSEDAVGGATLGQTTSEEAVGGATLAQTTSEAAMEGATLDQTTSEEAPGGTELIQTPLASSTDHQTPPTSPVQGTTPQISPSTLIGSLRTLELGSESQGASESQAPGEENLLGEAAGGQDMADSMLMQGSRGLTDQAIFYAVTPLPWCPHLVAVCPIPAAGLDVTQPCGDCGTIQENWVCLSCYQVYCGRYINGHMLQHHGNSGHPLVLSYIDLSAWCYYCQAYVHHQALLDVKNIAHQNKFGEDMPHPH

[2] = biological target: Protein deacetylase HDAC6 (Homo sapiens) (UniProt Q9UBN7); details: at 10 µM; remark: listed apart in the source

Compound | inhibition [1] | inhibition [2]
COc1ccc(C2CNC(=O)NC2)cc1O[C@H]1C[C@@H]2CC[C@H]1C2 | 6.99% | 
O=C1N[C@@H]2[C@@H](O)[C@@H](O)[C@H](O)[C@@H](CO)N2C1=O | -6.81% | 
Cc1ccc(NC2=NCCN2)c(Cl)c1 | 7.22% | 
Cn1c(/C=C/C(=O)NO)ccc1/C=C/C(=O)c1cccc(F)c1 | 98.6% | 
CC(C)(C)C(=O)NCCCC(=O)O | 0.18% | 
Cc1cc(/C=c2/sc3nc4ccccc4n3c2=O)c(C)n1-c1ccccc1 | -0.72% | 
O=C(O)c1ccccc1S | 17.6% | 
Cc1ccc(-n2nc(C(C)(C)C)cc2NC(=O)NCc2cc(F)ccc2Oc2ccc3c(cnn3CCO)c2)cc1 | 30.6% | 
CO[C@@H](C(=O)N1Cc2[nH]nc(NC(=O)c3ccc(N4CCN(C)CC4)cc3)c2C1)c1ccccc1 | 21.1% | 
O=C(/C=C/c1cccc(F)c1)NC1CC1 | 52.8% | 
COc1ccc(S(=O)(=O)N2CCCN(S(=O)(=O)c3ccc(OC)c(OC)c3)CC2)cc1OC | 5.48% | 
CC[C@H]1[C@@H](O)[C@@H]2[C@H](CC[C@]3(C)[C@@H]([C@H](C)CCOS(=O)(=O)O)CC[C@@H]23)[C@@]2(C)CC[C@@H](O)C[C@@H]12 | -1.78% | 
CN/C(=N\S(=O)(=O)c1ccc(Cl)cc1)N1CC(c2ccccc2)C(c2ccc(Cl)cc2)=N1 (racemic) | 9.02% | 
O=C(O)c1ccccc1NC(=O)C12CC3CC(CC(C3)C1)C2 | 8.92% | 
CC(CNC1CCCCC1)OC(=O)c1ccccc1 (centres undefined) | 34.8% | 
CC(C)C(N)=O | 26.5% | 
MERBROMIN, CHEMBL3833381 |  | 65.3%
CC1=C[C@H](O)CC(C)(C)[C@H]1/C=C/C(C)=C/C=C/C(C)=C/C=C/C=C(C)/C=C/C=C(C)/C=C/C1=C(C)C[C@@H](O)CC1(C)C | 5.04% | 
Nc1nc(F)nc2c1ncn2[C@@H]1O[C@H](COP(=O)(O)O)[C@@H](O)[C@@H]1O | -4.37% | 
C#CCC(Cc1cnc2nc(N)nc(N)c2n1)c1ccc(C(=O)N[C@@H](CCC(=O)O)C(=O)O)cc1 (some centres undefined) | 30% | 
CO/N=C(\C(=O)N[C@@H]1C(=O)N2C(C(=O)O)=C(CSC(=O)c3ccco3)CS[C@H]12)c1csc(N)n1 | 22.4% | 
COc1ccc2cc(-c3cc(-c4cc(Cl)cc(Cl)c4)nn3[C@@H](C)c3ccc(C(=O)NCCC(=O)O)cc3)ccc2c1 | 18.3% | 
CON(C)C(=O)[C@H](O)[C@H](Cc1ccccc1)NC(=O)c1cc2cc(Cl)ccc2[nH]1 | 5.68% | 
O=C1c2cccc(O)c2C(=O)c2c(O)cc(CO)cc21 | 53.1% | 
C=C1C[C@@]2(O)O[C@@]3(C[C@H]2C(C)C)[C@@H](C)CC[C@@H]13 | 20.2% | 

Compound | inhibition [1] | inhibition [2]
CN(C)c1nc(N)c(C(=O)Nc2cccnc2)nc1Cl | 100% | 
CC(=O)NCCNc1cc(Cl)nn2c(-c3cccc(S(=O)(=O)N(C)C)c3)c(C)nc12 | 15.6% | 
Brc1c(Br)c(Br)c2[nH]nnc2c1Br | 55.5% | 
O=C(O)[C@@H](O)[C@@H](O)[C@H](O)[C@@H](O)C(=O)O | 1.05% | 
O=C1C(=Cc2cccnc2)C(=O)c2ccccc21 | 27.6% | 
C[C@@H]1C(=O)O[C@H]2CC34[C@H]5C[C@@H](C(C)(C)C)C36[C@@H](OC(=O)[C@@H]6O)O[C@@]4(C(=O)O5)[C@]21O (some centres undefined) | 26.8% | 
C/C(=N\NC(=N)N)c1cc(NC(=O)CCCCCCCCC(=O)Nc2cc(/C(C)=N/NC(=N)N)cc(/C(C)=N/NC(=N)N)c2)cc(/C(C)=N/NC(=N)N)c1 | 77.6% | 
CCOC(=O)[C@H](Cc1ccc([N+](=O)[O-])cc1)NC(=O)c1ccccc1 | 14.4% | 
C=CC(=O)N1CCC[C@@H](n2c(=O)n(-c3ccc(Oc4ccccc4)cc3)c3c(N)ncnc32)C1 | 9.93% | 
CCCSc1ccc2[nH]c(NC(=O)OC)nc2c1 | 58.8% | 
C=C1C(=O)O[C@@H]2[C@H]3C(C)=CC[C@@]34O[C@@]4(C)CC[C@@H]12 | 51% | 
CC(C)(C)Nc1nc(Nc2ccc(C(N)=O)cc2)cc(N)c1C#N | 26.8% | 
CCOC(=O)C12CC1/C(=N\O)c1ccccc1O2 (centres undefined) | 38.5% | 
O=C(c1cn(Cc2cncn2Cc2ccc(Br)cc2)cc1-c1cccc2ccccc12)N1CCOCC1 | -6.62% | 
O=C(Nc1cnc(Cl)nc1)c1ccc(F)c(F)c1 | 8.67% | 
COc1cccc2c1C(=O)c1c(O)c3c(c(O)c1C2=O)C[C@@](O)(C(=O)CO)C[C@@H]3O[C@H]1C[C@H](N2CCO[C@H](OC)C2)[C@H](O)[C@H](C)O1 | 43.2% | 
CC(C)C(=O)SCCCCC[C@H](NC(=O)OC(C)(C)C)C(=O)NC12CC3CC(CC(C3)C1)C2 | 52% | 
CC(=O)[C@]1(N)Cc2c(O)c3c(c(O)c2[C@@H](O[C@H]2C[C@H](O)[C@H](O)CO2)C1)C(=O)c1ccccc1C3=O | 18.4% | 
Cn1cc(-c2ccc(F)c(C(F)(F)F)c2)nc1C1CCN(c2ncnc3[nH]ncc23)CC1 | 24% | 
CCCCCN(CCCOC)C(=O)[C@@H](CCC(=O)O)NC(=O)c1ccc(Cl)c(Cl)c1 | 9.58% | 
CN(CCOP(=O)(O)O)C(=N)N | 20.7% | 
O=C(NCc1ccccc1)c1csc(Nc2ccncn2)n1 | 44.2% | 
Cc1ccc(=O)n(-c2ccc(O)cc2)c1 | 1.55% | 
CCOC(=O)C1=C(N)Oc2ccc(Br)cc2C1C(C#N)C(=O)OCC (centres undefined) | 27.8% | 
